Values without a mark were called inactive.
Tested on: gramicidin D channels in DC22:1PC lipid vesicles (bilayer-modifying potency)
Assay: initial Tl+ fluorescence quench rate relative to no-drug control (NormRate, gramicidin monomer-dimer shift) (ratio (fold of control)); higher = stronger bilayer-modifying effect (equilibrium shifted toward conducting dimers), active = 1.5 or more
Conditions: 10 µM; lipid concentration 50 µM; temperature: 25 °C
Description: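 Stopped-flow fluorescence quench assay: ANTS-loaded DC22:1PC large unilamellar vesicles doped with gramicidin D (1:2000), 50 µM lipid, equilibrated 10 min with 10 µM drug (0.1% DMSO), mixed with Tl+ quench buffer at 25°C. Initial quench rate (Tl+ influx) was fitted with a modified stretched exponential and normalised to the no-drug control rate (NormRate); duplicates from two independent LUV preparations (triplicates for 7 drugs).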

| SMILES | initial Tl+ fluorescence quench rate |
| --- | --- |
| C[C@]1(O)C[C@@H](c2nc(-c3ccc4ccc(-c5ccccc5)nc4c3)c3c(N)nccn32)C1 | 1.59 (active) |
| CCc1nc2ccccc2n1C[C@H](O)COc1cc(C)ccc1Cl | 2.91 (active) |
| CCCn1c(NC(=O)c2ccc3ccccc3n2)nc2ccccc21 | 1.4 |
| CC(C)(C(=O)Nc1ccc(F)cc1)n1cc(-c2ccccc2F)cn1 | 1.42 |
| CNc1nnc(Sc2cnn(-c3ccccc3)c(=O)c2Cl)s1 | 1.04 |
| Cc1cc(C)cc(COc2ccc3c(C)c(CCC(=O)O)c(=O)oc3c2C)c1 | 2.64 (active) |
| COc1cccc(-n2nnnc2S(C)(=O)=O)c1 | 1.06 |
| c1cncc(NCc2ccc(-c3cc4ccncc4cc3OC3CCNCC3)s2)c1 | 1.32 |
| C[C@H]1CCCCN1C(=O)NCCc1coc(-c2ccc(F)cc2)n1 | 1.06 |
| Cc1nc(-c2ccccn2)nc(NCCc2ccc(S(C)(=O)=O)cc2)c1Cl | 1.13 |
| Cc1ccc(S(=O)(=O)n2cc(-c3ccnc(N)c3)c3cc(Br)cnc32)cc1 | 2.5 (active) |
| COc1cc(C2=NCCN2)ccc1-n1cc(-c2cccc(C3=NCCN3)c2)nn1 | 1.15 |
| CCc1nc2ccc(C(=O)NCc3ccc4c(c3)OCO4)cn2c1N(C)Cc1cccs1 | 2.01 (active) |
| CC(C)n1nc(-c2cc3c(Cl)cccc3[nH]2)c2c(N)ncnc21 | 3.74 (active) |
| Cc1cc(Cl)ccc1NC(=O)CCc1ccc(S(=O)(=O)NCC(C)C)cc1 | 1.42 |

Source: the supplement of paper PMC9948646
